Screening data deposited in PubChem BioAssay by The Scripps Research Institute Molecular Screening Center.
TCR-CD3 inh: inhibitors of human TCR-CD3 interaction, primary screen, biochemical, fluorescence, TAMRA-labeled TCR probe. T-cell receptor (TCR). inhibition, % at 9.4 µM. 0.37% of 360,000 active. AID 651800, 2012; in the data active = inhibition above about 19%;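 also: recombinant mutant TCR 2C K166C tagged with TAMRA read by polarization; 0% = receptor in buffer alone and 100% = receptor with positive control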
SIAE primary: human SIAE inhibitors, primary screen, biochemical, fluorescence polarization, FP-Rh probe, 1536-well HTS. Sialate O-acetylesterase (Homo sapiens), Q9HAT2. SIAE FP-Rh probe binding. inhibition, % at 9.66 µM. 0.69% of 370,000 active. AID 1053197, 2014;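 active = inhibition above a cutoff: mean of compounds within the control limits plus 3 SD of those, cut at about 17% in these data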;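 also: 0% = plate median of compound wells and 100% = probe without SIAE protein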
PME-1 primary: PME-1 inhibitors via competitive probe labeling, primary screen, biochemical, fluorescence polarization, FP-Rh probe, HTS | recombinant PME-1 | inhibition, % at 5.9 µM | 0.53% of 320,000 active;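 active = inhibition above the campaign mean of all compounds plus 3 SD, cut at about 26% in these data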;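 also: competitive labeling of PME-1 active site by serine hydrolase directed probe; 0% = PME-1 with DMSO and 100% = wells lacking PME-1 enzyme; inhibitors block probe labeling so polarization falls and inhibition rises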
Fam108B inh: mouse Fam108B serine hydrolase inhibitors, primary screen, counter-screen for RBBP9 inhibitor project, biochemical, fluorescence polarization | recombinant Fam108B, FP-Rh probe fluorescence polarization | inhibition, % at 9.51 µM | 0.33% of 300,000 active | AID 1947, 2009;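 active = inhibition above the screen mean inhibition plus 3 SD, computed separately per campaign, cut at about 18% in these data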;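 also: inhibitors lower polarization as less probe binds the enzyme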
PAD4 inh: human PAD4 inhibitors, primary screen, biochemical, fluorescence polarization, 1536-well format | 0.41% of 330,000 active | Protein-arginine deiminase type-4 (Homo sapiens), Q9UM07 | recombinant PAD4, RCA probe fluorescence polarization | inhibition, % at 6.36 µM;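 active = percent inhibition above a cutoff equal to the mean of all tested compounds plus 3 SD, cut at about 15% in these data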;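 also: 0% = PAD4 with RCA probe and DMSO and 100% = probe without PAD4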
PRMT1 FP inh: PRMT1 methyltransferase inhibitors, primary screen, biochemical, fluorescence polarization; Protein arginine N-methyltransferase 1 (Homo sapiens), Q99873; recombinant PRMT1, activity-based probe fluorescence polarization; inhibition, % at 2.79 µM; 1.3% of 370,000 active; AID 652257, 2013;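 active = inhibition above about 21% made by adding two undisclosed values, limit read from the data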
Target sequence (Q99873 whole entry, looked up): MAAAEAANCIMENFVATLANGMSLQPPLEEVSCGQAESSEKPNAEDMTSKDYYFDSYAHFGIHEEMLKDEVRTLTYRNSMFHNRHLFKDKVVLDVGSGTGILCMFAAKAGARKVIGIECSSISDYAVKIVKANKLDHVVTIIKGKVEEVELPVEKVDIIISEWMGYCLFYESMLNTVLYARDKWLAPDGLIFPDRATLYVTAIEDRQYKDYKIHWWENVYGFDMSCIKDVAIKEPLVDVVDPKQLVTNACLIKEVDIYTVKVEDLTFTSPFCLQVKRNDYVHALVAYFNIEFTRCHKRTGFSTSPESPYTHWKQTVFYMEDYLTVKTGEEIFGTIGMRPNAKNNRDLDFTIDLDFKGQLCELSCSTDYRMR
PRMT1 confirm: PRMT1 methyltransferase inhibitors, confirmation, biochemical, fluorescence polarization, triplicate; shares compounds with PRMT1 FP inh; recombinant His-PRMT1, activity-based probe fluorescence polarization; inhibition, % at 2.79 µM; 42% of 3,300 active; AID 687036, 2013;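 active = mean inhibition across replicates above the hit cutoff derived for the earlier primary screen, cut at about 22% in these data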
The depositor's hits bear a star; nt = no result shown. Sampled rows, rich in hits. Any-hit rate of the full collection: about 2.6%.

SMILES	TCR-CD3 inh	SIAE primary	PME-1 primary	Fam108B inh	PAD4 inh	PRMT1 FP inh	PRMT1 confirm
O=C(CSC1=NCCS1)NC(NC(=O)CSC1=NCCS1)c1ccccc1	-6.8	4.4	-3.4	2.8	-1.8	26.0*	11.1
CCC(C)(C)n1nnnc1C(c1ccc2ncccc2c1)N1CCN(c2ccc(O)cc2)CC1 (centres undefined)	-3.2	2.2	3.2	0.7	5.5	27.0*	2.1
O=C(CCN1C(=O)/C(=C/c2ccccc2F)SC1=S)NCCCN1CCOCC1	1.4	-3.7	-7.7	-2.3	-11.5	3.7	nt
Cc1ccc(N2C(=O)C3C4C=CC(CNC(=S)Nc5ccc(F)cc5)(O4)C3C2=O)cc1 (centres undefined)	-1.9	2.6	-4.6	-1.1	5.4	80.4*	40.9*
O=C(CN1C(=O)/C(=C/c2ccco2)SC1=S)Nc1ccc(O)c(C(=O)O)c1	-1.3	-8.0	-32.0	10.7	-17.4	49.7*	31.2*
Nc1[nH]c(C(=O)c2ccccc2)c(-c2ccc(Cl)cc2)c1C(=O)NCCC1=CCCCC1	nt	5.6	nt	nt	nt	-2.5	nt
CCOc1cc2c3c(c1)C1(Nc4ccccc4S1)C(=O)N3C(C)(C)CC2C (centres undefined)	7.4	2.4	7.4	8.0	-7.6	78.2*	8.5
O=C(Nc1ccc(F)cc1)c1ccc2ncsc2c1	-1.5	-5.1	1.7	5.5	6.4	9.2	nt
CCOC(=O)CC(=O)CSc1ncnc2c1nnn2-c1ccc(F)cc1	3.2	3.4	-0.6	-4.3	-10.9	51.1*	92.2*
Cc1ccc(-c2nc3cnccn3c2Nc2ccc3c(c2)OCCO3)o1	-4.1	5.5	4.3	1.7	-0.3	26.6*	1.9
O=c1c2ccccc2sn1-c1ccc(Cl)cc1Cl	-2.3	1.5	nt	nt	nt	74.5*	93.6*
COc1ccc(-c2cc(-c3ccccc3O)[nH]n2)cc1OC	-1.7	-3.2	1.0	16.1	-3.0	2.5	nt
N#CC1=C2SCN(c3ccccc3)CN2C(=O)CC1c1c(Cl)cccc1Cl (centres undefined)	4.9	-1.2	-0.8	3.7	2.9	52.2*	55.0*
O=C(CSC1=NCCS1)NC(c1ccccc1)c1ccccc1	1.9	-2.9	2.3	4.5	7.3	57.6*	66.0*
O=C(NC1CCCCN(Cc2cccc(Cl)c2)C1=O)c1cccs1 (centres undefined)	nt	-2.4	nt	nt	nt	-3.1	nt
Cc1ccc(Nc2ccc(N)cc2S(=O)(=O)O)cc1	-0.2	14.2	-1.2	7.8	-1.1	33.4*	8.9
CCN(CC)c1ccc(C(=C2C=CC(=[N+](CC)CC)C=C2)c2ccccc2)cc1	5.1	13.1	nt	nt	nt	-0.4	nt
COc1cc(OC)cc(C(=O)NC(=S)NNC(=O)Cc2cccs2)c1	15.5	-6.2	-1.1	0.7	7.2	27.8*	3.4
O=C(Nc1ccccc1)C1=C(c2ccccc2)S(=O)(=O)CCS1(=O)=O	13.1	-3.2	nt	nt	nt	46.7*	56.2*
Cc1nc2sc(C(c3ccco3)N3CCN(c4ccccc4F)CC3)c(O)n2n1 (centres undefined)	1.9	3.8	1.6	-1.5	1.5	1.8	nt
CC(=O)OCCCNc1cc(Sc2ccc(C)cc2)c2nonc2c1[N+](=O)[O-]	2.2	-6.1	8.1	8.5	-0.2	-0.9	nt
CSc1ccc(C2C(C#N)=C(N)Oc3c2ccc(=O)c2c(C)oc(C)c32)cc1 (centres undefined)	1.5	5.9	-7.0	-8.7	-5.1	7.0	nt
O=C(O)CC(SCC(=O)Nc1ccc(S(=O)(=O)N2CCCC2)cc1)C(=O)O (centres undefined)	0.5	-3.5	-4.8	-0.8	2.3	45.2*	38.8*
O=C(OCC#CCSc1nnc(-c2cccc3ccccc23)o1)c1ccc(F)c(F)c1	nt	4.5	nt	nt	nt	0.0	nt
COc1ccc(N2C(=O)CC(N3CCC(O)(c4ccc(Br)cc4)CC3)C2=O)cc1 (centres undefined)	-0.2	2.7	-7.8	5.5	0.6	50.1*	2.2
SMILES	TCR-CD3 inh	SIAE primary	PME-1 primary	Fam108B inh	PAD4 inh	PRMT1 FP inh	PRMT1 confirm
COC(=O)[C@H](C(C)C)N1CCc2nnn(CC3CCCCC3)c2-c2cc(F)ccc2S1(=O)=O	nt	-2.7	nt	nt	nt	-6.3	nt
O=C(N[C@@H]1CCCc2c1cnn2-c1ccc(F)cc1F)c1ccccn1	nt	4.3	nt	nt	nt	-3.9	nt
O=C1C(=Cc2cccc(O)c2O)SC(=S)N1CCCN1CCOCC1	6.8	6.8	nt	nt	nt	81.5*	83.1*
O=C1NC(=S)S/C1=C\c1ccc(SCc2ccccc2)o1	4.5	-10.0	5.3	16.5	-12.7	64.1*	15.1
Cc1nc2ccc(NC(=O)c3cc(Cl)ccc3F)cc2c(=O)[nH]1	nt	2.3	nt	nt	nt	-3.5	nt
Cc1[nH]c2ccc(-c3n[nH]c(=S)n3-c3ccc(Br)cc3)cc2c1C	5.9	-2.5	16.8	6.8	3.1	26.3*	9.7
Oc1ccc2oc3c(c2c1C=NCc1ccncc1)CCCC3	8.3	14.6	-10.7	8.0	-3.8	2.5	nt
c1ccc(C2Nc3cccc4cccc(c34)N2)cc1	-2.3	10.3	3.1	12.7	3.9	7.7	nt
CCN(C)C(=O)CNc1nnnn1-c1ccccc1	nt	6.7	nt	nt	nt	-2.6	nt
COCCCNC(=O)c1ccc(Cn2c(=O)c3ccccc3n(Cc3ccc(Br)cc3)c2=O)cc1	nt	-3.1	nt	nt	nt	0.6	nt
CS(=O)(=O)N1CCN(c2ccc([N+](=O)[O-])c(SCc3ccco3)c2)CC1	0.5	4.4	-0.9	0.9	-5.7	33.0*	1.6
Nc1nc(-c2ccc([N+](=O)[O-])cc2)c(C(=O)Nc2ccc(Cl)cc2)s1	2.8	-4.0	1.9	-6.4	2.8	2.7	nt
CCOC(=O)c1c(-c2ccc(C)o2)csc1NC(=O)CN1CCN(CC)CC1	0.4	2.5	-0.1	7.9	0.8	78.6*	2.9
O=C(NCc1ccncc1)c1cccc(S(=O)(=O)Nc2ccc(SC(F)F)cc2)c1	2.0	-11.4	-4.3	-1.7	12.8	63.9*	56.5*
C[C@H](O)[C@@H]1CN2CCc3c([nH]c4c(-c5ccc6c(c5)OCO6)cccc34)[C@@H]2C[C@@H]1N(C)C(=O)NC1CCCCC1	nt	-0.8	nt	nt	nt	3.2	nt
Cc1cc(Br)cn2c(Cc3ccccc3C(F)(F)F)c(-c3ccco3)nc12	2.8	0.7	nt	nt	nt	39.9*	23.2*
CCCCCCCCN1CCS(=O)(=O)N(Cc2ccc(C(F)(F)F)cc2)C(C(=O)OC)C1 (centres undefined)	nt	-1.8	nt	nt	nt	0.8	nt
CC(=O)Nc1ccc(S(=O)(=O)NCCSCc2ccco2)cc1	3.0	-2.6	-3.7	1.9	-5.8	27.8*	61.4*
O=C(Cn1c(O)c(/C=C2\C=Nc3ccccc32)sc1=O)N1CCOCC1	6.3	3.8	9.4	-8.2	-3.7	1.1	nt
Cc1ccc(C2CC2c2n[nH]c(=S)n2-c2ccc(Cl)cc2)cc1 (centres undefined)	4.2	6.2	-0.9	3.0	-2.0	26.7*	11.0
O=S(=O)(c1ccc(Cl)s1)N1CCC(c2nc3ccccc3o2)CC1	nt	-1.7	nt	nt	nt	3.6	nt
